Experimental data from PubChem BioAssay AID1724 (National Center for Advancing Translational Sciences (NCATS), 2009).
Records with an inconclusive call do not appear. Where a call stands in place of a potency, no number is given. Activity calls are given as the source filed them. The call rests on the fitted dose curve; in most records, active means well fitted inhibition curve with a large enough effect; inconclusive means small, poorly fitted or top-dose-only effect, or effect the other way; inactive means no such curve, though single readings can be large or run the other way.

Assay: Confirmation Concentration-Response Assay for Inhibitors of the ERK Signaling Pathway using a Homogeneous Screening Assay
How it was run: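 Vasopressin-V1b-expressing HEK293 cells, seeded overnight in 1% FBS, pretreated 30 min at 37C with compounds, then stimulated 5 min with 25 nM vasopressin. Phospho-ERK read by AlphaScreen after lysis and 5 hr beads; AC50 from Hill fit, normalized to DMSO and vasopressin.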

SMILES	Potency
COc1cc2ncnc(Nc3cccc(Cl)c3)c2cc1OC	inactive
CNc1cccc2c1C(=O)c1ccccc1C2=O	14.1 µM (active)
C/C(=N\Nc1nnc(-c2ccccc2)c(-c2ccccc2)n1)c1cccc([N+](=O)[O-])c1	inactive
COc1ccc(C(=O)Nc2cccc(C(C)=O)c2)cc1S(=O)(=O)N1CCOCC1	inactive
CC(/C=C/c1ccccc1)=N\Nc1ccccc1[N+](=O)[O-]	inactive
Cc1cccc(CNc2ncnc3ccc(-c4cccnc4)cc23)c1	12.6 µM (active)
Cc1noc(NS(=O)(=O)c2ccc(NC(=O)COc3ccc(Cl)cc3Cl)cc2)c1C	inactive
Cc1cc(-c2ccccc2)n(-c2cc(N/N=C/c3ccccc3O)ncn2)n1	inactive
CCOC(=O)c1ccc(NC(=O)c2cccc(S(=O)(=O)N3CCOCC3)c2)cc1	25.1 µM (active)
O=C(Nc1ccc(N2CCN(C(=O)c3ccco3)CC2)c(Cl)c1)c1cc2ccccc2o1	7.94 µM (active)
c1ccc(-c2csc(-c3nc4ccccc4[nH]3)n2)cc1	35.5 µM (active)
CCOc1ccc(/C(O)=C2/C(=O)C(=O)N(c3ncccn3)C2c2ccccc2)cc1 (configuration not stated)	inactive
C=C[C@]1(C)CC(=O)[C@@]2(O)[C@@]3(C)C(O)CCC(C)(C)C3C(O)C(OC(C)=O)[C@@]2(C)O1 (some centres not stated)	inactive
Cn1nc(-c2ccc(Cl)cc2)nc2c(=O)n(C)c(=O)nc1-2	inactive
COc1ccc(C2=Nn3c(nnc3-c3ccccc3OC)SC2)cc1OC	2.24 µM (active)
CN(C)c1ccc(-c2ccc3ncnc(NCc4ccccc4)c3c2)cc1	15.8 µM (active)
Cc1ccc(NNc2c(C)nc3ccccc3nc2=O)cc1	inactive
COc1ccc(N=C2C(=Nc3ccc(OC)cc3)N(c3ccccc3)C(=S)N2C(=O)c2ccc(Cl)cc2)cc1	3.16 µM (active)
C=C[C@@]1(C)CC(=O)[C@@]2(O)[C@@]3(C)[C@@H](O)CCC(C)(C)[C@@H]3[C@H](O)[C@H](OC(C)=O)[C@@]2(C)O1	inactive
O=C(c1cccs1)c1no[n+]([O-])c1C(=O)c1cccs1	2 µM (active)
CC1(C)OC(c2ccccc2)=C/C(=C/C=C2C(=O)c3ccccc3C2=O)O1	14.1 µM (active)
CCCNc1ncnc2sc(C)c(C)c12	inactive
